Results on 37 molecules are retold here after PubChem BioAssay (NCATS).

Activity calls are given as the source filed them. Calls come from the whole dose curve. Residues, ends and D or L forms follow the SMILES beside them. *: point of attachment. Cbz = O=C(OCc1ccccc1)*

In this experiment the target is Tumor susceptibility gene 101 protein (Homo sapiens) (UniProt Q99816). As to the kind of experiment: qHTS Validation Assay for Iinhibitors of HIV-1 Budding by Blocking the Interaction of PTAP/TSG101 (AID 485342). The note with it: TSG101-PTAP binding, fluorescence polarization, 4-point titration; series mostly up to 115 µM. In short, it runs like this: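 FP read-out: FITC-PTAP peptide, 50 nM final, binding Tsg101 binding domain, 10 uM final; 20 min r.t.; 10 mM HEPES pH 7.5, 0.15 M NaCl, 0.01% Tween 20, 3 mM EDTA, 0.1 mM TCEP.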
Tumor susceptibility gene 101 protein (Homo sapiens), sequence (Q99816 whole entry, looked up, the tested form may be a part): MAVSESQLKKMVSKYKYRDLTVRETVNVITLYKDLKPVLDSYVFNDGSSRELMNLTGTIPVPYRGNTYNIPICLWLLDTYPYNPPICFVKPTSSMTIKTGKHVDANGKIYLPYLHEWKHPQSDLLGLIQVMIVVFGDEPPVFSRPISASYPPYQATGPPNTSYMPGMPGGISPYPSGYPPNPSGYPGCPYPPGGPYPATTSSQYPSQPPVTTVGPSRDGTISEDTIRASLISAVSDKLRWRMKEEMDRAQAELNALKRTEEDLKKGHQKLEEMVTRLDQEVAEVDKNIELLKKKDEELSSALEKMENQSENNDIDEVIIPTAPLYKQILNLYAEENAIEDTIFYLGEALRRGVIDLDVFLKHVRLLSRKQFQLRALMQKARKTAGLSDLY
On the technique in general: Quantitative high-throughput screening tests each substance at several concentrations.
As to `N=C(N)c1ccc(OCCCCCOc2ccc(C(=N)N)cc2)cc1` (tested in a mixture with another compound), the result was inactive.

For the molecule `CC(O)C(O)[C@H]1CNc2nc(N)[nH]c(=O)c2N1` (some centres not stated), the call was inactive.

In the case of `N#C/C(=C\c1ccc(O)c(O)c1)C(=O)NCCCNC(=O)/C(C#N)=C/c1ccc(O)c(O)c1`, the call was inactive.

Regarding `Cc1nc2c(OCc3ccccc3)cccn2c1CC#N`, the outcome was inactive.

On to `O=C(O)C1=CCCN(CCON=C(c2ccccc2)c2ccccc2)C1`, for which the outcome was inactive.

As for `CC(=O)SC1CC2=CC(=O)CC[C@]2(C)C2CC[C@@]3(C)C(CC[C@@]34CCC(=O)O4)C12` (some centres not stated), the result was inactive.

`COc1ccc(CCn2nnnc2C2(c3ccc(C)cc3)CC2)cc1`: the molecule was called inactive.

`CC(C)[C@@H]1CC[C@@H](C)C[C@@H]1P(=O)(c1ccccc1)c1ccccc1`: the molecule was called inactive.

Turning to `CCCCOc1cc(CC2CNC(=O)N2)ccc1OC` (configuration not stated), the molecule was called inactive.

Turning to `O=c1cc(O)cc(/C=C/c2ccc(O)c(O)c2)o1`, the molecule was classed as inactive.

In the case of `Nc1ncnc2c1ncn2C1CCCO1` (configuration not stated), the molecule was called inactive.

In the case of `O=C(O)C1=CC(=C(c2ccc(O)c(C(=O)O)c2)c2ccc(O)c(C(=O)O)c2)C=CC1=O`, the molecule was classed as inactive.

Regarding `CCCn1c(=O)c(C)cn2nc(N)nc12`, the call was inactive.

In the case of `C=CC1(C)CC(=O)C2(O)C(C)(O1)C(OC(C)=O)C(O)C1C(C)(C)CCC(O)C12C` (configuration not stated), the molecule was called inactive.

`CC(C)C[C@H](NC(=O)C1OC1C(=O)O)C(=O)NCCCCN=C(N)N` (some centres not stated): the outcome was inactive.

As to `O=C(O)CCC/C=C\C[C@@H]1[C@@H](/C=C/[C@H](O)C2Cc3ccccc3C2)[C@@H](F)C[C@@H]1O`, the call was inactive.

Consider `CC(C)[C@H](NC(=O)OCc1ccccc1)C(=O)N[C@H](C=O)Cc1ccccc1` (Cbz-Val-Phe-aldehyde), for which the molecule was classed as inactive.

In the case of `NC(=Nc1ccccc1)NC(=O)c1nc(Cl)c(N)nc1N`, the molecule was called inactive.

With `N[C@H](C(=O)O)[C@H](Cc1ccccc1)C(=O)O`, the outcome was inactive.

Take `CC(=O)O[C@H]1Cc2ccccc2N(C(N)=O)c2ccccc21`: the result was inactive.

Turning to `NC[C@@H]1O[C@H](c2ccccc2)Cc2c1ccc(O)c2O`, the call was inactive.

Take `Cc1ccc2c(c1)C(N1CCN(C)CC1)=Nc1cccnc1N2`: the result was inactive.

Consider `NS(=O)(=O)c1cccc2c1c([N+](=O)[O-])cc1nc(O)c(O)nc12`, for which the result was inactive.

Consider `Nc1nc2c(nc(Br)n2C2OC3COP(=O)(O)O[C@@H]3C2O)c(=O)[nH]1` (some centres not stated), for which the outcome was inactive.

Take `NCC(O)C1CCCCCCC1` (configuration not stated): the molecule was called inactive.

Regarding `CCN(c1nc(N)c(C(=O)N=C(N)N)nc1Cl)C(C)C`, the result was inactive.

`O=c1ccc2c(OCCCCc3ccccc3)c3ccoc3cc2o1`: the outcome was inactive.

As for `CC(C)NC[C@H](O)COc1cccc2ccccc12`, the outcome was inactive.

`Cc1nc(N=Nc2cc(S(=O)(=O)O)c3cc([N+](=O)[O-])cc(S(=O)(=O)O)c3c2)c(COP(=O)(O)O)c(C=O)c1O`: the result was inactive.

As to `CN1CC(O)C(O)C(O)C1CO` (configuration not stated), the result was inactive.

`CCCCCCCCCCCCCCSCC(=O)O`: the call was inactive.

As for `CCCCCCC/C=C\CCCCCCCCC(=O)O`, the result was inactive.

`Cc1ccc([N+](=O)[O-])cc1S(=O)(=O)N(C)C`: the outcome was inactive.

With `C=C1C[C@@]23CC[C@H]4[C@@](C)(CCC[C@@]4(C)C(=O)O)[C@@H]2CC[C@]1(O)C3`, the molecule was classed as inactive.

In the case of `O=C(O)c1ccccc1Nc1cccc(OCc2ccc3ccccc3n2)c1`, the outcome was inactive.

With `CCCCCCC(=O)OC1CC(C)(C)NC(C)(C)C1`, the outcome was inactive.

With `O=C(O)/C(=C/c1c(C(=O)O)[nH]c2cc(Cl)cc(Cl)c12)c1ccccc1`, the molecule was called inactive.
